Compounds with a hit are over-represented: about 3.5% of the library has one in this group of screens.
TEAD-YAP block: TEAD-YAP interaction inhibition. HEK-TIYL cells, TEAD-Gal4/YAP UAS-luciferase luminescence. inhibition, % at 9.12 µM. 640,000 tested, 1.4% active; in the data active = inhibition above about 32%;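 also: 0% = median of test compound wells and 100% = reference inhibitor wells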
MITF primary: inhibitors of human MITF; O75030; AlphaScreen MITF homodimerization, bead proximity signal; inhibition, % at 2.6 µM; 650,000 tested, 0.91% active; in the data active = inhibition above about 50%;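 also: 0% = vehicle wells with protein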
GPR151 ag: activates the human receptor GPR151 | Q8TDV0 | PathHunter beta-arrestin GPR151 cells, luminescence | activation, % at 11.2 µM | 650,000 tested, 1% active; in the data active = activation above about 4.9%;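 also: 0% = median of compound wells and 100% = cells with positive control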
FBW7 act: activators of human E3 ligase FBW7; Q969H0; normalized activity (activation), % at 26.1 µM; AlphaScreen FBW7–phospho-cyclin E peptide binding, activator screen; 650,000 tested, 0.13% active; in the data active = normalized activity above about 1.9%;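 also: purified mutant Fbw7 with reduced substrate affinity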
Target sequence (Q969H0 whole entry, looked up): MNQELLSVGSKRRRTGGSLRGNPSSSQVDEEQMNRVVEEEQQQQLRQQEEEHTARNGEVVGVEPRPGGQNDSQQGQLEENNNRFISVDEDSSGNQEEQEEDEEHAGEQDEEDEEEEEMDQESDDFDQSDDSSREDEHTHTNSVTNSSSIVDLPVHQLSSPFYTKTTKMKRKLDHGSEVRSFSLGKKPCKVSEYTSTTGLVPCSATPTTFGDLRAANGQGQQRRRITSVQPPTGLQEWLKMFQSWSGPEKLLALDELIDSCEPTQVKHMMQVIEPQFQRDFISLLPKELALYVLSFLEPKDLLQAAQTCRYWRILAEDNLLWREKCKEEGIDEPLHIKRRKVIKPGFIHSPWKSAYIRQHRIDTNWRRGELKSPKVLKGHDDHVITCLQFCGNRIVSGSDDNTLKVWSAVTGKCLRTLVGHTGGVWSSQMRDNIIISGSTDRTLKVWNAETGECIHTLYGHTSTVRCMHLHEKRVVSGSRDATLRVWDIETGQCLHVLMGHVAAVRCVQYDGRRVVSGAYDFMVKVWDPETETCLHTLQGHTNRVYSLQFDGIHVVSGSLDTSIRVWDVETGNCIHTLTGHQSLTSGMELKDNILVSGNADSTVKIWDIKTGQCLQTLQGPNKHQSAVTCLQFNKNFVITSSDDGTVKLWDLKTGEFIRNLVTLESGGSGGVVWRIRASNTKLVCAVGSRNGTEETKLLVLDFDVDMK
GPR151 conf act: human GPR151 activation, confirmation screen. AID 1508609. 6,700 tested, under 10 active. activation, % at 11.2 µM. GPR151 PathHunter beta-arrestin cells, luminescence, 90 min; % of EA-reagent control over plate median. shares compounds with GPR151 ag;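 active = mean percent activation across replicates above the confirmation screen cutoff of 4.91%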
GPR119 ag: counter-screen for GPR151 activators: effect on human GPR119 | shares compounds with GPR151 ag | GPR119 PathHunter beta-arrestin cells, luminescence, 90 min; 0 = compound-well median, 100 = enzyme-acceptor control | activation, % at 11.2 µM | 6,700 tested, 0.3% active;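 active = mean percent activation in the counterscreen above 29.09%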;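 also: counterscreen on off-target GPR119 to flag nonselective hits from the GPR151 activator screen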
* marks the source's active call; other numbers are inactive results; ! = a repeat was not active.

Screening CCOC(=O)COn1c(=O)c(-c2ccc(Oc3ccccc3)cc2)[n+]([O-])c2ccccc21 returned TEAD-YAP block -12, MITF primary -10, GPR151 ag 5.3*, FBW7 act 0, GPR151 conf act 0 and GPR119 ag -6.
`C=Cc1ccc(Cn2c(C)c(CNCCC3=CCCCC3)c(C(=O)O)c2C)cc1` gave TEAD-YAP block -2, MITF primary 16, GPR151 ag 6.3*, FBW7 act 0, GPR151 conf act -1 and GPR119 ag -9.
Screening CCN1CCN(C(=O)c2cnc(N3CCN(c4ccccc4OC)CC3)c3ccccc23)CC1 returned TEAD-YAP block 24, MITF primary 6, GPR151 ag 0 and FBW7 act 0.
O=C(Nc1ccccc1F)C1CCCN(c2nnc(N3CCCC3=O)s2)C1 (stereo not given) was read as TEAD-YAP block 3, MITF primary 9, GPR151 ag 5.0*, FBW7 act 0, GPR151 conf act -1 and GPR119 ag -9.
`N#Cc1ccccc1OCC(=O)N1CCOCC1` gave TEAD-YAP block 5, MITF primary 9, GPR151 ag 5.5*, FBW7 act 0, GPR151 conf act 0 and GPR119 ag 2.
For Cc1cc(C(F)(F)F)nc2snc(Br)c12 the results were TEAD-YAP block 2, MITF primary 8, GPR151 ag 5.2*, FBW7 act 0, GPR151 conf act -1 and GPR119 ag -9.
For CC(=O)Nc1ccc(Nc2nc(-c3ccc(C(N)=O)cc3)nc3c2ncn3C(C)C)cc1 the results were TEAD-YAP block 28, MITF primary 2, GPR151 ag 0 and FBW7 act 0.
For O=C(NC1(C(F)(F)F)NC(=O)N(c2ccc(F)cc2)C1=O)c1ccncc1 (stereo not given) the results were TEAD-YAP block 5, MITF primary -2, GPR151 ag 13*, FBW7 act 0, GPR151 conf act 1 and GPR119 ag 7.
COc1cccc(CN2CCC(C(=O)NC(C)C)CC2)c1 was read as TEAD-YAP block 3, MITF primary 46, GPR151 ag 1 and FBW7 act 1.
For CCOc1cc(C=C2C(=O)NC(=O)NC2=O)ccc1OC(=O)c1cccc2ccccc12 the results were TEAD-YAP block 0, MITF primary -6, GPR151 ag 2 and FBW7 act 0.
`COc1cc(C(=O)Nc2ccc([N+](=O)[O-])cc2)cc(Br)c1OC` gave TEAD-YAP block 7, MITF primary 6, GPR151 ag 5.6*, FBW7 act 1, GPR151 conf act 0 and GPR119 ag 2.
For C/C(=C/C(=O)c1ccc(Cl)cc1)Nc1cccc(O)c1 the results were TEAD-YAP block -9, MITF primary 12, GPR151 ag 5.8*, FBW7 act 0, GPR151 conf act -1 and GPR119 ag -10.
Screening Cc1cccc(C(=O)NNC(=O)/C=C/C(=O)O)c1 returned TEAD-YAP block -44, MITF primary -1, GPR151 ag 9.2*, FBW7 act 0, GPR151 conf act -1 and GPR119 ag -8.
`Cc1nc(N2CCOCC2)c2c(C)c(C(=O)Nc3cccc(C(F)(F)F)c3)sc2n1` gave TEAD-YAP block 6, MITF primary -5, GPR151 ag 5.8*, FBW7 act 0, GPR151 conf act -1 and GPR119 ag -14.
Screening CC(=C/c1ccccc1)/C=N/NC(=O)c1ccccn1 returned TEAD-YAP block -7, MITF primary 19, GPR151 ag -3 and FBW7 act 0.
`COc1ccc(C2C3=C(Nc4ncnn42)c2ccccc2OC3c2cccs2)cc1` (stereo not given) gave TEAD-YAP block -5, MITF primary -9, GPR151 ag -1 and FBW7 act 0.
`C=CCc1cc(Cl)ccc1OCCNCCOC` gave TEAD-YAP block 5, MITF primary 44, GPR151 ag 4 and FBW7 act 0.

From PubChem
